Results on eleven molecules are retold here after ChEMBL document CHEMBL3988442, “University of Dundee, Small-Polar-MMV Screening Library” (2021).

For some of these results: Potency and affinity values are given separately.

Design in all cases: scale not given: direction of the effect not stated beside the values
Assay [1] has as its target Protein translocase subunit SecA (Escherichia coli (strain K12)) (UniProt P10408). Briefly: Assay to Identify E. coli SecA ATPase Inhibitors. Type of assay: functional. The conditions noted are these: 30 µM.
In assay [2] the target is T1, Ubiquitin-activating enzyme e1, putative (Leishmania donovani (strain BPK282A1)) (UniProt E9BSI1).
T1 sequence (whole entry): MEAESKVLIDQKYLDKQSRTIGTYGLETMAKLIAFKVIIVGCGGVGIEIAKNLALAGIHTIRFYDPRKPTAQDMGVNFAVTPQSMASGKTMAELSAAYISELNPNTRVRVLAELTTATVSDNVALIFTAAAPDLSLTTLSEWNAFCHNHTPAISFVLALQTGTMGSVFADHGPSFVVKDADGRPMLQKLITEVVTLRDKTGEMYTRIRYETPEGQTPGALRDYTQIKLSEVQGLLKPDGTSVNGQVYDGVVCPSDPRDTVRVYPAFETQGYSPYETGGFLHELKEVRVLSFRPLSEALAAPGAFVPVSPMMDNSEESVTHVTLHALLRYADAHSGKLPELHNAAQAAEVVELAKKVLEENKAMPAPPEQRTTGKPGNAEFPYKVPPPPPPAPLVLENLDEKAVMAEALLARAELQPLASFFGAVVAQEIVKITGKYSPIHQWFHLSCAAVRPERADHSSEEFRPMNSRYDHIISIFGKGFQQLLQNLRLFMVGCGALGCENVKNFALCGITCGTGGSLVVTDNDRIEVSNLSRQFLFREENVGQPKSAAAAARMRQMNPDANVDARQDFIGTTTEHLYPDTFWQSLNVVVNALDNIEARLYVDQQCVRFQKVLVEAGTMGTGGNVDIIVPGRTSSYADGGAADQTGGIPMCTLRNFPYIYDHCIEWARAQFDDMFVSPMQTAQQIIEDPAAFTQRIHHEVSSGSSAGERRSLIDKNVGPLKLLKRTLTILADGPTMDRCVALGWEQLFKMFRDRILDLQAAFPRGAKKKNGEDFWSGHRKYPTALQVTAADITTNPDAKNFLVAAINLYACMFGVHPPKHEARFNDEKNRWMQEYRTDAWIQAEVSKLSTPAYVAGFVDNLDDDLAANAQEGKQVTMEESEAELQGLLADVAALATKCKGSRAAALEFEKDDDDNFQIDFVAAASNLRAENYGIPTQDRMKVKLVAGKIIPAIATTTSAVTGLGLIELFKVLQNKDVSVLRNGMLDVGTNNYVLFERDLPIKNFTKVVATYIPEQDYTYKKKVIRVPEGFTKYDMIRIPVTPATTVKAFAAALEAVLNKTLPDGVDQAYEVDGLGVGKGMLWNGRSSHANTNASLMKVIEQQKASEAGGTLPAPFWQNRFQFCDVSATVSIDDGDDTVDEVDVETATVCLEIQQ
Description: Leishmania donovani Ubiquitin Activating Enzyme (LdE1). The conditions noted are these: 30 µM. It counts as functional.

Assay [3] concerns the target AMP-activated protein kinase, AMPK (Homo sapiens) (UniProt P54646+O43741+P54619+Q9UGJ0+Q9Y478+Q13131+Q9UGI9). Briefly: AMP-dependent Kinase enzyme assay. An in vitro enzyme assay that detects ADP turnover that is directly proportional to AMPK activity. This uses naive AMPK that is activated during the assay with MK-8722. The conditions noted are these: 30 µM. It counts as functional.

Assay [4] concerns the target Sialic acid-binding Ig-like lectin 9 (Homo sapiens) (UniProt Q9Y336). Description: Hs-Siglec9 ALPHAscreen SOP 20170721. The conditions noted are these: 10 µM. A general note: In Alpha technology, singlet oxygen from a donor bead excites a nearby acceptor bead.
In assay [5] the test system is Trypanosoma cruzi. Briefly: Trypanosoma cruzi phosphomannomutase and mannose-1-phosphate guanylyltransferase assay. Type of assay: functional. The conditions noted are these: 10 µM.
Assay [6] deals with T2, Arginase-2, mitochondrial (Homo sapiens) (UniProt P78540).
T2 sequence (whole entry): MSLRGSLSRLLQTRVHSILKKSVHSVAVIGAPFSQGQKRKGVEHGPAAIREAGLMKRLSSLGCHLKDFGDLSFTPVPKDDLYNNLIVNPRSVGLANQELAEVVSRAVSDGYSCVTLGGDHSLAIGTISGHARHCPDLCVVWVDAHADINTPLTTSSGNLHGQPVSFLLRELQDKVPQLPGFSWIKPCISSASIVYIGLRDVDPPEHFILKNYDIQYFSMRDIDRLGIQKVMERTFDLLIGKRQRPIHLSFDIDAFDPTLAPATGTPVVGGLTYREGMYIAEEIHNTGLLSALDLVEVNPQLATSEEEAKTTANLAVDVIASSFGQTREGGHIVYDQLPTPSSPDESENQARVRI
Description: in vitro enzyme assay to detect the production of urea directly proportional to the activity of Arginase II. Also: in the data most compounds retested in dose-response had high values. It counts as functional. Particulars: 33.3 µM.

Assay [7] deals with T3, Proteasome subunit beta (Trypanosoma cruzi) (UniProt O96673).
T3 sequence (whole entry): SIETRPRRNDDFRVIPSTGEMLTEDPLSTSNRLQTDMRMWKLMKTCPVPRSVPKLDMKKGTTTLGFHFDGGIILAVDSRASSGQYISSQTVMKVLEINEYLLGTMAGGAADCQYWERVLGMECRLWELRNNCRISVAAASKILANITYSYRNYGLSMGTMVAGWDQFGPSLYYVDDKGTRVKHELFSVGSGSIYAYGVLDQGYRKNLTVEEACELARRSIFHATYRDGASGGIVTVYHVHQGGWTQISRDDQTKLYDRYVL
Briefly: Trypanosoma cruzi proteasome chymotrypsin-like activity (TcProtChymo) assay. Also: in the data most compounds retested in dose-response had high values. Type of assay: functional. The conditions noted are these: 9.37 µM.

The species entered for assay [8] is Homo sapiens. Briefly: To identify inhibition of the IFN signalling (Jak-Stat) pathway via expression of an eGFP reporter gene under the control of an IFN-stimulated response element (ISRE) containing MxA promoter. Type of assay: functional. Particulars: 30 µM. In general terms: Reporter assays use an easily measured gene product as a stand-in for the process of interest.

The target in assay [9] is T4, Tyrosyl-tRNA synthetase, putative (Trypanosoma cruzi (strain CL Brener)) (UniProt Q4DSP6).
T4 sequence (whole entry): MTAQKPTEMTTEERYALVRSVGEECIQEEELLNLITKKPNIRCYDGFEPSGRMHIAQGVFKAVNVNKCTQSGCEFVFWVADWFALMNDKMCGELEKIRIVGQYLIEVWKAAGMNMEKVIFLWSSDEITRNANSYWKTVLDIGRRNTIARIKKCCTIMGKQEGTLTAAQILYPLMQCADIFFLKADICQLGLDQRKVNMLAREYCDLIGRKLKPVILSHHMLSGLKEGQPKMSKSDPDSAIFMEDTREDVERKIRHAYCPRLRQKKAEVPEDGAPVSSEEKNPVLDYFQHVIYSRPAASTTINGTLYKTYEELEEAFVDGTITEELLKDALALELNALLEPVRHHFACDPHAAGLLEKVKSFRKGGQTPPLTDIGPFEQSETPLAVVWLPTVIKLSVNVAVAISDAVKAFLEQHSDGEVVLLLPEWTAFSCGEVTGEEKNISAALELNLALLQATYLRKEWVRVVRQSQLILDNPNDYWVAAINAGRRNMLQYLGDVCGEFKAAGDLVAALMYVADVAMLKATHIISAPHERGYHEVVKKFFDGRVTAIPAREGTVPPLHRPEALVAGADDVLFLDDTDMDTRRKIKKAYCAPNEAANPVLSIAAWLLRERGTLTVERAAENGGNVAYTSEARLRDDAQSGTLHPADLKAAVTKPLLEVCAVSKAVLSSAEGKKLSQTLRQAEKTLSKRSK
Briefly: Trypanosoma cruzi tyrosyl tRNA synthetase (TcYRS) _High Tyrosine SOP. Also: in the data most compounds retested in dose-response had high values. It counts as functional. The conditions noted are these: 30 µM.

For assay [10], the target named is T4, Tyrosyl-tRNA synthetase, putative (Trypanosoma cruzi (strain CL Brener)). Briefly: Trypanosoma cruzi tyrosyl tRNA synthetase (TcYRS) SOP. Type of assay: functional. Particulars: 30 µM.
The target of assay [11] is Chromo domain-containing protein 1 (Saccharomyces cerevisiae (strain ATCC 204508 / S288c) (Baker's yeast)) (UniProt P32657). Description: ScCHD-1 Enzyme Inhibition Assay. Also: in the data most compounds retested in dose-response had high values. Particulars: 30 µM. It counts as functional.
Chain of Chromo domain-containing protein 1 (Saccharomyces cerevisiae (strain ATCC 204508 / S288c) (Baker's yeast)) (P32657 whole entry, the tested form may be a part): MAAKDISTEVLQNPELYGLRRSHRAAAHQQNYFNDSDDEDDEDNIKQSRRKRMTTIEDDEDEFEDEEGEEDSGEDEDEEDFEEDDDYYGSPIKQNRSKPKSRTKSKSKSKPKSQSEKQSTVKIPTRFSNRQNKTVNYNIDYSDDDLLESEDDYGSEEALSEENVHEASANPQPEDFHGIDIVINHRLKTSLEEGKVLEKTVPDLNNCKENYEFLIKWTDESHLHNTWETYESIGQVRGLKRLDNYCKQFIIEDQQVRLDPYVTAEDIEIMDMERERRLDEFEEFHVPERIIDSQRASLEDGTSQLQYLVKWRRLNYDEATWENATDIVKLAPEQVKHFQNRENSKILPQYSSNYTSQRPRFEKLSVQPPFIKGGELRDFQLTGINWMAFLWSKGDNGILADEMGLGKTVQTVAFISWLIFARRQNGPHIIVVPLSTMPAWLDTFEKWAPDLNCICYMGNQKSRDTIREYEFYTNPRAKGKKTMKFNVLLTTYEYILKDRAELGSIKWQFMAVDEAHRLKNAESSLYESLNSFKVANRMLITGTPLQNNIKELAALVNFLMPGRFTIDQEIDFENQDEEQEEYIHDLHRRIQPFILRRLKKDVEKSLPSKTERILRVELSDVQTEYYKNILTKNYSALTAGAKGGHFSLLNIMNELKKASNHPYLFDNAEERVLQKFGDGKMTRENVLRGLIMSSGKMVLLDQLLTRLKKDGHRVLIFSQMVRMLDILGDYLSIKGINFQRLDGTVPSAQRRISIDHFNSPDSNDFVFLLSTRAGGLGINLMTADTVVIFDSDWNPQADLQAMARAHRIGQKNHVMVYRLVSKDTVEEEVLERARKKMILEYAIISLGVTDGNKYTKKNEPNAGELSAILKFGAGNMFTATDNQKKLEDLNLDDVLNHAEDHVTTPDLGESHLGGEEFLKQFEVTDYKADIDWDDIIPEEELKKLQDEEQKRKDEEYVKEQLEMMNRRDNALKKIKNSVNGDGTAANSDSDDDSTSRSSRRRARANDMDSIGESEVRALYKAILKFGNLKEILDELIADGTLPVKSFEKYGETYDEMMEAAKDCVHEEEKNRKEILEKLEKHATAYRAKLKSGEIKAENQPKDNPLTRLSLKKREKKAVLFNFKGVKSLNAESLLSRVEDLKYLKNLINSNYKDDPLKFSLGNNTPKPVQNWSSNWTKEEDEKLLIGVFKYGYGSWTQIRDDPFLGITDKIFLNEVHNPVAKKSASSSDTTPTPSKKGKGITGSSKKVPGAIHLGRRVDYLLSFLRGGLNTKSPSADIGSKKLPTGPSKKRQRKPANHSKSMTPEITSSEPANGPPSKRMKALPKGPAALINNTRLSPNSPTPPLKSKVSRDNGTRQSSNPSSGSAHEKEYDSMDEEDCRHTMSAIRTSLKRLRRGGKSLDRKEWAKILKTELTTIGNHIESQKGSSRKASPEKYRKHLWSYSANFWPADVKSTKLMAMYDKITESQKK

Chain of Protein translocase subunit SecA (Escherichia coli (strain K12)) (P10408 whole entry): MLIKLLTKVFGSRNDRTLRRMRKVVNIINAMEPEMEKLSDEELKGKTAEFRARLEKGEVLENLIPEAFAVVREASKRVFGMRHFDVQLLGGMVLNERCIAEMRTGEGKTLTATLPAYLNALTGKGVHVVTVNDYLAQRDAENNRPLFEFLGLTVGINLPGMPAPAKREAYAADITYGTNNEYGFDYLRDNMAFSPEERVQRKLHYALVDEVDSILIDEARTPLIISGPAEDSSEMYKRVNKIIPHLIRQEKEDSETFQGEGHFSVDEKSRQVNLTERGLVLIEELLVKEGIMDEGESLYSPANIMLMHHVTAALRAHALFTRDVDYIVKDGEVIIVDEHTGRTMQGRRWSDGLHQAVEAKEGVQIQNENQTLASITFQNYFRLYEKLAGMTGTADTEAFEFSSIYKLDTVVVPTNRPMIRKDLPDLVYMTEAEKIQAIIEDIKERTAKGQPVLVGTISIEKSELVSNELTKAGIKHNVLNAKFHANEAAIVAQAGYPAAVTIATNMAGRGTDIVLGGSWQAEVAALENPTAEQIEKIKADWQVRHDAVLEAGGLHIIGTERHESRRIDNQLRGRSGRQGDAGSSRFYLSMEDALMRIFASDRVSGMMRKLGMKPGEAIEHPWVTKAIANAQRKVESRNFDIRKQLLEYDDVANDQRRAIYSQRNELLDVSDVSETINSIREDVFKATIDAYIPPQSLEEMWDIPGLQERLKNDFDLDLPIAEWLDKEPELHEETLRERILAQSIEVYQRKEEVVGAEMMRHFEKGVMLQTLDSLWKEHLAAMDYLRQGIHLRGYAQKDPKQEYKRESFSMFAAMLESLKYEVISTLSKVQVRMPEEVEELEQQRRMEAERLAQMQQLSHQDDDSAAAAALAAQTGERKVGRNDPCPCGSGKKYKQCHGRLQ
Chain of Sialic acid-binding Ig-like lectin 9 (Homo sapiens) (Q9Y336 whole entry): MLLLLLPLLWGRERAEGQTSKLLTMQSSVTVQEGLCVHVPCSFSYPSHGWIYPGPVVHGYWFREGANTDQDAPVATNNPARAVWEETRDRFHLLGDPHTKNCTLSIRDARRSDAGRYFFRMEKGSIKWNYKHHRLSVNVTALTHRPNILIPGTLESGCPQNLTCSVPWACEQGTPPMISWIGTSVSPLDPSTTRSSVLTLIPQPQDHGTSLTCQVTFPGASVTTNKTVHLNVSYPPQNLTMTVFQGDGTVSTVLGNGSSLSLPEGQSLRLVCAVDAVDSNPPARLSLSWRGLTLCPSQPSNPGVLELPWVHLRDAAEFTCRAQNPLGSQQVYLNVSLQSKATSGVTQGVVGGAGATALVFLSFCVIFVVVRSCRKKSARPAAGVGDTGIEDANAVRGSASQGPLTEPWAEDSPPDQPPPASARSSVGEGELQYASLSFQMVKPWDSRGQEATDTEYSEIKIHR

Consider `COc1ccc(Br)c(C(=O)NCC2CCN(S(=O)(=O)C3CC3)CC2)c1`, for which the Percent Effect was -4.34% in assay [1]; 19.2% in [2]; -7.39% in assay [3]; 14% in assay [4]; 6.07% in assay [5]; -3.18% in assay [6]. Further, the Percent Effect was 19.5% in assay [7]; 20.3% in assay [8]; 4.3% in assay [9]; 17.5% in assay [10]; -9.38% in assay [11].

On to `CC(C)N1CC(C(=O)NCCOc2ccc3c(c2)OCO3)CC1=O` (stereo unspecified), for which the Percent Effect is 0.716% in [1]; 21.1% in [2]; -0.48% in [3]; -5.15% in [4]; 3.64% in assay [5]; 2.16% in assay [6]. Further, the Percent Effect in assay [7] was 12.1%; in assay [8] it was 4.59%; in [9], 8.37%; in assay [10] it was 23.5%; in assay [11] it was -9.09%.

With `Cc1ccccc1C(=O)NCc1ccc(N2CCNC(=O)C2)cc1`, the Percent Effect in assay [1] was 1.43%; in assay [2], 5.41%; in [3] it was -9.32%; in assay [4] it was 6.76%; in assay [5], 1.16%; in assay [6] it was -14.8%. Besides, the Percent Effect in assay [7] is 14.3%; in [8], -13.4%; in assay [9] it was 15.3%; in [10], 17.1%; in [11], -3.63%.

Turning to `Cn1cnnc1C1CCN(C(=O)CCCOc2ccccc2F)CC1`, the Percent Effect in assay [1] was -5.06%; in [2], 10.4%; in [3], -2%; in [4], 4.13%; in assay [5], -7.87%; in assay [6], 4.98%. The Percent Effect in [7] was 2.53%; in assay [8], 14.2%; in assay [9], 3.88%; in assay [10], 7.32%; in assay [11], -2.08%.

Consider `O=C(NCc1ccccc1F)N1CCC(C2OCCO2)CC1`, for which the Percent Effect in assay [1] was -3.95%; in [2] it was 7.89%; in assay [3], -0.484%; in assay [4], -1.41%; in assay [5], -5.94%; in assay [6], -5.92%. The Percent Effect is 7.19% in assay [7]; -6.9% in assay [8]; 4.25% in assay [9]; 7.79% in assay [10]; -3.04% in assay [11].

With `COc1ccccc1OCc1cc(C(=O)N2CCN[C@H](C)C2)n[nH]1`, the Percent Effect in assay [1] is -4.07%; in assay [2], 8.11%; in [3] it was -4.98%; in assay [4], 25.9%; in assay [5], 4.63%; in assay [6] it was 2.38%. For the same molecule, the Percent Effect in assay [7] is 27.4%; in assay [8], 3.54%; in [9], 1.59%; in assay [10], 12.2%; in [11], -8.49%.

As to `O=C(N1CCOCC1)N1CCc2ncnc(NC3CC3)c2CC1`, the Percent Effect in [1] was -0.799%; in [2], 0%; in assay [3], 6.99%; in assay [4], -5.96%; in [5], -7.81%; in assay [6] it was 6.67%. Besides, the Percent Effect came to 19.2% in assay [7]; 19.9% in assay [8]; 0.99% in assay [9]; 6.1% in assay [10]; 0.83% in assay [11].

As to `O=C(Nc1ccnc(OC2CCOC2)c1)c1cc(F)ccc1F` (stereo unspecified), the Percent Effect in assay [1] is -5.45%; in assay [2], -1.39%; in assay [3] it was 2.94%; in assay [4], 5.39%; in assay [5], -1.65%; in [6] it was -2.65%. The Percent Effect in assay [7] was 11.6%; in assay [8] it was 2.19%; in assay [9] it was -5.26%; in assay [10], -10.3%; in assay [11] it was 9.81%.

Turning to `Cc1ccc(C)c(NC(=O)Nc2c[nH]c(=O)[nH]c2=O)c1`, the Percent Effect in assay [1] was 3.77%; in [2] it was 13%; in assay [3] it was -1.87%; in [4], -3.33%; in assay [5] it was -4.44%; in [6], 11%. In addition, the Percent Effect in assay [7] is 4.7%; in [8], 7.57%; in assay [9], 2.12%; in [10] it was 3.85%; in assay [11], -8.57%.

On to `c1coc(-c2noc(CN3CCC(c4ccn[nH]4)CC3)n2)c1`, for which the Percent Effect in assay [1] is -1.24%; in assay [2], 5.41%; in assay [3], -3.37%; in [4] it was 31.9%; in assay [5], 5.02%; in assay [6] it was 0%. Further, the Percent Effect in [7] was 16.4%; in assay [8], 3.15%; in [9], -1.59%; in assay [10], 7.32%; in assay [11], -4.25%.

For `O=C(c1ncccn1)N1C[C@H]2CCC[C@@]2(COCC2CCOCC2)C1`, the Percent Effect in assay [1] was -5.07%; in [2], 10.8%; in assay [3], 1.99%; in assay [4], -7.31%; in assay [5], 6.16%; in [6], -0.319%. For the same molecule, the Percent Effect was found to be 19.9% in assay [7]; 25.2% in [8]; 6.49% in assay [9]; 15.4% in assay [10]; 2.35% in [11].
